Eight compounds from PubChem BioAssay (NCI) can be followed below.

Some test systems named below: NCI-H23 lung; NCI-H226 lung; NCI-H322M lung; HOP-62 NSCLC; HOP-92 NSCLC; NCI-H522 lung; A549/ATCC NSCLC; 786-0 renal; COLO 205 colon; DU-145 prostate; K-562 leukemia; MALME-3M melanoma; MDA-MB-231 breast; RXF 393 renal; SF-268 CNS; SF-295 CNS; SF-539 CNS; UACC-257 melanoma; M14 melanoma; NCI-H460 lung.
Holding throughout (assay): NCI-60 one-dose screen, 48 h (100 = growth as untreated, 0 = no growth, -100 = all killed)
Conditions in all cases: 10 µM unless noted

This is part of a sample that, as a whole, favours compounds with a hit. Of some 83,000 tested, about 20% had one in any assay.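 Compound tested at a single concentration for 48 hours in 96-well plates; a percent growth value below 10 was scored as active.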 A number with no mark means an inactive call. Active and inactive are the calls of the source.

Regarding `COc1ccc(-c2ccc(-c3ccc(C(=N)N)s3)s2)cc1Cl`, the growth was 45.4% in the assay on NCI-H23 lung; 79.3% in the assay on NCI-H226 lung; 96.8% with NCI-H322M lung; 70.9% with HOP-62 NSCLC; 16.5% in the assay with HOP-92 NSCLC; 0.287% (active) in the assay on NCI-H522 lung. Besides, the growth in the assay on A549/ATCC NSCLC is -69.8% (active); with 786-0 renal it was 72.3%; with COLO 205 colon, -48.4% (active); in the assay on DU-145 prostate, 0.775% (active); in the assay with K-562 leukemia, -37.4% (active); in the assay on MALME-3M melanoma, 64.3%. The growth with MDA-MB-231 breast is -42.3% (active); with RXF 393 renal it was -87.5% (active); in the assay with SF-268 CNS it was 76.8%; in the assay on SF-295 CNS it was 10.8%; in the assay with SF-539 CNS it was 65.7%; in the assay on UACC-257 melanoma, 106%. The growth in the assay with M14 melanoma is 97.2%.
Consider `O=C(Nc1cccc(-n2cc(-c3ccncc3)c(-c3ccc(Cl)c(O)c3)n2)c1)c1ccc(N2CCOCC2)c(C(F)(F)F)c1`, for which the growth is 61.3% with NCI-H23 lung; 107% in the assay on NCI-H226 lung; 82.1% in the assay on NCI-H322M lung; 40.4% in the assay with HOP-62 NSCLC; 5.81% (active) with NCI-H460 lung; 10.2% with HOP-92 NSCLC. The growth is 39.6% in the assay with NCI-H522 lung; 59.6% with 786-0 renal; 96.1% in the assay with COLO 205 colon; 52.7% in the assay with DU-145 prostate; 7.96% (active) in the assay with K-562 leukemia; 10.7% in the assay with MALME-3M melanoma. For the same compound, the growth in the assay with MDA-MB-231 breast was 23.4%; with RXF 393 renal, -26% (active); in the assay on SF-268 CNS, 55.5%; with SF-539 CNS, 41.6%; with UACC-257 melanoma, 38.9%; with M14 melanoma, 22.7%.
For the compound `C=CCSc1n[nH]c(-c2cccs2)n1`, the growth is 104% in the assay with NCI-H23 lung; 99.4% in the assay on NCI-H226 lung; 110% in the assay on NCI-H322M lung; 94.3% in the assay with HOP-62 NSCLC; 94.7% in the assay on HOP-92 NSCLC; 92% with NCI-H522 lung. Besides, the growth in the assay with 786-0 renal was 95.9%; with COLO 205 colon, 137%; in the assay on DU-145 prostate, 121%; with K-562 leukemia it was 85.6%; in the assay with MALME-3M melanoma, 110%; in the assay with MDA-MB-231 breast it was 121%. For the same compound, the growth in the assay on SF-268 CNS is 111%; with SF-295 CNS, 106%; with SF-539 CNS it was 98.3%; with UACC-257 melanoma, 76.4%; in the assay on M14 melanoma, 104%.
As to `CNc1ccc(Br)c2c1C(=O)c1ccccc1C2=O`, the growth in the assay on NCI-H23 lung is 98.3%; in the assay with NCI-H226 lung, 104%; in the assay on NCI-H322M lung it was 110%; in the assay with HOP-62 NSCLC it was 107%; with HOP-92 NSCLC, 80.6%; in the assay with NCI-H522 lung it was 98%. The growth with A549/ATCC NSCLC is 110%; in the assay with 786-0 renal, 96.7%; in the assay with COLO 205 colon it was 132%; with DU-145 prostate, 121%; with K-562 leukemia, 94.9%; in the assay with MALME-3M melanoma it was 117%. In addition, the growth is 103% in the assay on MDA-MB-231 breast; 122% in the assay on RXF 393 renal; 115% with SF-268 CNS; 110% in the assay on SF-295 CNS; 103% with SF-539 CNS; 121% in the assay on UACC-257 melanoma. For the same compound, the growth in the assay with M14 melanoma was 118%.
In the case of `O=c1[nH]c2ccc(Br)cc2c2c1C(c1ccc(Cl)cc1)c1c(ncn3nc(-c4ccco4)nc13)O2` (stereo not drawn), the growth is 76.1% in the assay with NCI-H23 lung; 65.5% with NCI-H226 lung; 75.3% with NCI-H322M lung; 50% in the assay with HOP-62 NSCLC; 37.7% in the assay with HOP-92 NSCLC; 69.4% with NCI-H522 lung. Also, the growth was 74.8% with A549/ATCC NSCLC; 91% with COLO 205 colon; 90% with DU-145 prostate; 80% in the assay on K-562 leukemia; 77.5% with MALME-3M melanoma; 48.6% in the assay with MDA-MB-231 breast. Also, the growth with RXF 393 renal was 59.1%; with SF-268 CNS it was 74.3%; in the assay with SF-295 CNS, 87.9%; in the assay with SF-539 CNS, 65.5%; in the assay with UACC-257 melanoma, 98.3%; in the assay on M14 melanoma it was 74.9%.
With `CCCCCCCCCCCCNC(=O)[C@H]1CSC(c2cc(Br)cs2)N1` (stereo partly drawn), the growth with NCI-H23 lung was 18.1%; in the assay with NCI-H226 lung it was 10.4%; in the assay on NCI-H322M lung it was 54%; in the assay on HOP-62 NSCLC, -97.5% (active); in the assay with HOP-92 NSCLC, 61.7%; in the assay with NCI-H522 lung it was -1.62% (active). Further, the growth in the assay with A549/ATCC NSCLC was 71%; in the assay with 786-0 renal, 38.3%; in the assay with COLO 205 colon it was 108%; in the assay with DU-145 prostate, -48.2% (active); in the assay on K-562 leukemia it was -47.2% (active); with MALME-3M melanoma, 13.1%. Further, the growth in the assay with MDA-MB-231 breast was -77.9% (active); in the assay with RXF 393 renal, -60% (active); with SF-268 CNS, -72.4% (active); with SF-295 CNS it was 36%; in the assay on SF-539 CNS it was -66.3% (active); with UACC-257 melanoma, -22.3% (active). Further, the growth in the assay with M14 melanoma is -83.5% (active).
Take `Oc1ccc2cc(Br)ccc2c1-c1c(O)ccc2cc(Br)ccc12`: the growth with NCI-H23 lung is 55.4%; in the assay on NCI-H226 lung, 81.6%; in the assay with NCI-H322M lung, 57.1%; with HOP-62 NSCLC, 72.2%; with HOP-92 NSCLC it was 20%; in the assay on NCI-H522 lung it was 53.9%. The growth is 44% with A549/ATCC NSCLC; 77.8% in the assay with 786-0 renal; 54.7% with COLO 205 colon; 78.2% in the assay with DU-145 prostate; 54% in the assay with K-562 leukemia; 97.9% with MALME-3M melanoma. The growth was 50.1% in the assay on MDA-MB-231 breast; 59.8% in the assay on RXF 393 renal; 53.8% with SF-268 CNS; 76.5% with SF-295 CNS; 82% in the assay with SF-539 CNS; 82.6% with UACC-257 melanoma. Further, the growth in the assay on M14 melanoma is 58.9%.
`O=C(NS(=O)(=O)c1ccccc1)n1cc(-c2ccncc2)c(-c2ccc(Cl)c(O)c2)n1`: the growth in the assay with NCI-H23 lung was 104%; in the assay with NCI-H226 lung it was 103%; in the assay with NCI-H322M lung, 103%; in the assay with HOP-62 NSCLC it was 119%; in the assay on HOP-92 NSCLC, 99.6%; in the assay on NCI-H522 lung, 85.4%. For the same compound, the growth in the assay on A549/ATCC NSCLC is 98.3%; in the assay on 786-0 renal it was 100%; in the assay with COLO 205 colon it was 111%; in the assay on DU-145 prostate, 104%; in the assay with K-562 leukemia, 88.9%; in the assay on MALME-3M melanoma it was 27.6%. The growth with MDA-MB-231 breast is 112%; in the assay with RXF 393 renal it was 107%; in the assay on SF-268 CNS, 97.7%; in the assay on SF-295 CNS, 107%; in the assay with SF-539 CNS, 97.6%; in the assay on UACC-257 melanoma, 91.6%. Further, the growth with M14 melanoma is 34.2%.
